Shiga toxin inh: inhibitors of Shiga toxin in Vero cells; inhibition, % at 38.7 µM; actives 9.2% (n = 290,000); Vero cells, Shiga toxin protein synthesis inhibition reporter; in the data active = inhibition mostly above about 28%, no sharp cut-off; inactive = mostly below about 43%; also: 0% is about no effect
HCMV antiviral: inhibitors of human cytomegalovirus; activity change, negative = inhibition, % at 57.5 µM; actives 4.5% (n = 410,000); AID 1259415; HFF cells, HCMV-luciferase reporter, 72 h; active compounds read low; in the data active = activity change below about -60%; inconclusive = no clear call, values can overlap the other calls; inactive = above about -39%; also: % is scaled to controls: 0 for no effect and ±100 for the full control effect
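Cell-based, HFFs, 1000 cells/well, 16 h 37C; cpds in DMSO + HCMV-luc, MOI 1 PFU/cell; 72 h 37C; OneGlo luminescence after 5 min RT; norm. to buffer vs Salinomycin 10uM.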
HCV inh: inhibitors of hepatitis C virus infection. Huh7.5.1 HCVcc-Cre infection, luciferase reporter, 44 h. Potency, µM (doses to about 41.8 µM), for inactives: at the top dose activity change, negative = inhibition, usual class: inhibitors. actives 3.4% (n = 340,000). AID 651820; also: potency is read from the fitted curve at half-maximal effect; % is scaled to controls: 0 for no effect and ±100 for the full control effect
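Compounds are dispensed onto cells plated 4 h earlier at 1,000 per well, with HCVcc-Cre virus (about 0.5 moi) added next. Following 44 h of culture, luminescent signal is measured for 15 sec after 15 min with substrate at room temperature.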
Cycloheximide cs: counter-screen hit for Shiga toxin inhibitors, cycloheximide | cell reporter, cycloheximide protein synthesis inhibition counterscreen | max response, % | actives 12% (n = 300,000) | AID 2314; in the data active = max response mostly above about 13%, no sharp cut-off; inactive = mostly below about 14%; also: read at 38.3 µM for the half of the compounds with a filed dose; 0% is about no effect
Pf growth 96h: inhibits malaria parasite growth, 96 h; AID 504834; actives 6.9% (n = 320,000); Potency, µM (highest dose often 28.7 µM), without a hit: at the highest dose activity change, negative = inhibition, hits mostly inhibitors; P. falciparum luciferase reporter growth, 96 h; also: potency is read from the fitted curve at half-maximal effect; % is scaled to controls: 0 for no effect and ±100 for the full control effect
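Parasite growth measured via integrated firefly luciferase reporter in P. falciparum. Infected erythrocytes at 2% hematocrit, 0.05% parasitemia final were treated 96 hours at 37 C under 5% CO2, and luminescence was read.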
Pf growth 48h: inhibits P. falciparum growth in the first generation, 48 h. P. falciparum luciferase growth in erythrocytes, 48 h. actives 5.9% (n = 310,000). Potency, µM (doses to about 28.7 µM), for the others: at the top dose activity change, negative = inhibition, hits mostly inhibitors; also: potency is read from the fitted curve at half-maximal effect; % is scaled to controls: 0 for no effect and ±100 for the full control effect
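In quantitative HTS format, infected erythrocytes bearing luciferase-reporter parasites were treated for a single generation at 37 C. Luminescence after adding detection reagent served as the growth measure.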
Starred values were filed as active, the others as inactive; ? = inconclusive; / = no result shown; [ ] = dose if it differs, or a comment. Sampled rows, rich in hits. Any-hit rate of the full collection: about 21%. Unless noted, calls follow the shape of the dose curve; as a rule, active = well fitted inhibition curve with a large enough effect; inconclusive = small, poorly fitted or top-dose-only effect, or another doubt; inactive = no such curve, though single readings can be large or run the other way.

SMILES	Shiga toxin inh	HCMV antiviral	HCV inh	Cycloheximide cs	Pf growth 96h	Pf growth 48h
Clc1cccc(Nc2nc(-c3ccncc3)cs2)c1	-5	146	10µM*	0	30%	-4%
Cc1ccc(NC(=O)C2CCCN(S(=O)(=O)c3ccc4c(c3)oc(=O)n4C)C2)cc1Cl (centres undefined)	/	14	/	/	/	/
CCOC(=O)c1[nH]c2ccc(OC)cc2c1NC(=O)CN1CCN(c2ccccn2)CC1	-4	/	2%	1	-19%	-14%
Cc1ccc(S(=O)(=O)NCCC(=O)Nc2ccc(C)cc2C(=O)c2ccccc2)cc1	-6	-7	-2%	-8	-81%	-29%
COc1ccc(NC(=O)CCS(=O)(=O)c2ccccc2)c(OC)c1	36*	11	-19%	15*	-28%	17%
Cc1cccc(NC(=O)CNC(=O)Cn2ncc(Cl)c(Cl)c2=O)c1C	/	/	0.71µM*	/	/	/
CC1CN=C(c2ccc(Cl)cc2)c2c3ccc(C(F)(F)F)cc3nn21 (centres undefined)	/	47	/	/	/	/
O/C(=C\c1nc2ccccc2[nH]1)c1cccs1	87*	41	9%	28*	?	?
CC(C)(C)N1C(=O)[C@H]2[C@@H](c3ccc(Br)cc3)N3C(=O)N(c4cccc(F)c4)C(=O)[C@@]3(Cc3ccccc3)[C@H]2C1=O	/	-30	?	/	4.7µM*	5.2µM*
Cc1ccc(C(=O)OCC(=O)NC2CCCC2)cc1	75*	31	16%	32*	48%	65%
Cc1c(Cl)cccc1-n1nc(C)c2c(C)cc(=O)n(CC(=O)N3CCCc4ccccc43)c21	/	-21	/	/	/	/
O=C(O)c1ccc(N/N=C/c2cccc(C(F)(F)F)c2)cc1	84*	62	4%	55*	-22%	252%
Nc1ncnc2c1ncn2[C@@H]1O[C@H](COP(=O)(O)OP(=O)(O)OP(=O)(O)O)[C@@H](O)[C@H]1O	/	/	0.56µM*	/	18%	-13%
O=C(CCc1nc2cccnc2n1Cc1ccccc1)NCc1cccc(Cl)c1	/	-17	/	/	/	/
COc1ccc2c(c1)c(CC(=O)Nc1ccccc1OC)c(C)n2C(=O)c1ccc(Cl)cc1	-3	-13	?	-3	5.2µM*	0%
Brc1ccc(-c2cn3cc(Cc4ccccc4)sc3n2)cc1	/	103	/	/	/	/
CCOc1ccc(Oc2nc(NCC(C)C)nc(NC(C)(C)C)n2)nn1	/	12	/	/	/	/
Cn1cccc1/C=N/N1CCN(Cc2cccc3ccccc23)CC1	11	4	?	-1	2%	-6%
CN(CC(=O)Nc1cccc(F)c1)C(=O)c1ccc(OCc2ccccc2)cc1	/	-24	-25%	/	2%	?
CCN1C(=O)C(CC(=O)Nc2ccc(OC)cc2)N(CCN2CCOCC2)C1=S (centres undefined)	-7	-1	9%	1	7%	-16%
Cc1c(Cl)cccc1N1C(N)=C(C#N)C(c2cc(CN3CCOCC3)cs2)C2=C1CCCC2=O (centres undefined)	/	-13	/	/	/	/
COc1ccc(C(C(=O)NC(C)(C)C)N(C(=O)CCC(=O)Nc2ccccn2)C2CCCCC2)cc1 (centres undefined)	-4	5	7%	-8	-5%	?
COc1ccc(CNC(=O)c2cn(Cc3ccc(OC(C)=O)cc3)c(=O)s2)cc1	/	7	/	/	/	/
CC(=O)Nc1cccc(/C(C)=N/Nc2nc3ccccc3s2)c1	113*	139	?	39*	33%	409%
C/C(CC(=O)Nc1cc(C)ccn1)=N\NC(=O)COc1cccc(C)c1	-12	/	/	31*	?	49%
SMILES	Shiga toxin inh	HCMV antiviral	HCV inh	Cycloheximide cs	Pf growth 96h	Pf growth 48h
Cn1c2ccccc2c(=O)c2cc(C#CC3(O)CCCCC3)ccc21	56*	-2	14%	27*	124%	94%
Cc1ccn2cc(CSc3ccccc3)nc2c1	111*	-10	-19%	47*	/	175%
CN(C)c1nnnn1-c1ccc(Oc2ncc(C(F)(F)F)cc2Cl)cc1	14	?	-20%	9	?	-21%
Cc1ccc(CNC(=O)CSCc2ccccc2)cc1	71*	7	6%	29*	13%	42%
Cc1cn2nc(N)c3ccccc3c2n1	29	51	-18%	19*	92%	8%
CCOc1ccc2ncc(S(=O)(=O)c3ccccc3)c(N3CCC4(CC3)OCCO4)c2c1	-2	?	1%	-2	10µM*	13µM*
Oc1ccc(-c2onc(C(F)(F)F)c2-c2cscn2)c(O)c1	-10	?	?	0	48%	?
c1ccc(-c2ccc(CN3C[C@@H]4C(c5ccccc5)C5(c6ccccc6)CC4(C5)[C@H]3c3ccccc3)cc2)cc1 (some centres undefined)	-7	-26	4%[8.37 µM]	-2	?	-4%
CC(=O)Nc1ccc(N2S(=O)(=O)c3ccccc3S2(=O)=O)cc1	-11	24	-25%	-2	12µM*	-16%
CSc1nc(N)n2nc(C(C)(C)C)cc2n1	26	20	11%	15*	14%	1%
CCOc1ccc(N(CC(=O)NC2CCCCC2)S(=O)(=O)c2c(C)noc2C)cc1	-5	55	9%	-2	15%	0%
COc1ccccc1NC(=O)NCc1ccc2c(c1)OCO2	-1	/	-2%	11*	15µM*	21%
CCOC(=O)C1=C[C@@H](C(C)(C)C)N(S(=O)(=O)c2ccc(C)cc2)[C@H]1c1ccc(C)cc1	/	-76*	/	/	/	/
O=C(c1ccc(-n2ccnc2)cc1)N1CCCC(CO)(Cc2cccc(Cl)c2)C1 (centres undefined)	-5	-5	-28%	-4	16%	?
COC(=O)C1C2CC3c4[nH]c5cc(OC)ccc5c4CCN3CC2CC(OC2CCCCO2)C1OC (centres undefined)	/	-1	/	/	/	/
C/C(=N\O)C1(C)N(O)C(C)(C)C(c2ccco2)=[N+]1[O-] (centres undefined)	-12	-12	0%	-8	-12%	-2%
CCOC(=O)c1c(/N=C/c2cc(OC)cc([N+](=O)[O-])c2O)sc(C)c1C	-11	-5	-6%	-6	-30%	13%
C=CCn1c(SCC(=O)N(CCOC)c2c(N)n(CC(C)C)c(=O)[nH]c2=O)nc2ccccc21	/	-30	3%	/	?	-6%
Cc1cc(/C=C(\C#N)C(=O)Nc2ccc(F)cc2)c(C)n1-c1ccc(N2CCOCC2)c([N+](=O)[O-])c1	-2	-79*	?	-2	/	7.4µM*
CCc1ccc(-c2cc(-c3n[nH]c(=S)n3CC)c3ccccc3n2)cc1	41*	/	-3%	32*	2.9µM*	?
COc1ccccc1C=NNC(=O)c1ccccc1OCCOc1ccccc1	/	11	?	/	/	/

Compound activity deposited in PubChem by National Center for Advancing Translational Sciences (NCATS).
